The list is not random: actives were taken first. Their share in the collection is about 7.2%.
Efflux pump inh: inhibitors of Candida efflux pumps in yeast, primary screen, S. cerevisiae, Nile Red, multiplex; inhibition, % at 10 µM; AID 485275, 2010; hit rate 0.44% among 330,000; S. cerevisiae Candida pump triplex;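 active means plate passing quality check with inhibition over a set limit, or well fluorescence over plate mean plus 4 SD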;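 further: Nile Red retained in pooled yeast measured as flow cytometry median fluorescence; 0% = buffer negative control and 100% = Enniatin B positive control; higher means more Nile Red kept so more efflux inhibition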
VLA-4 inh: inhibition in human VLA-4 binding assay, primary screen, VLA-4 allosteric modulator project, MLPCN library, flow cytometry, VLA-4 expressing cells; Integrin alpha-4 (Homo sapiens), P13612; ligand binding flow cytometry; inhibition, % (about 7 µM as worked out from the volumes in the protocol); hit rate 0.2% among 330,000; AID 2557, 2010; in the data active means inhibition above about 50%
A1 inh: caspase 3/7 activation in MEF A1-2A-BIM cells, primary screen, A1 inhibitor project, cell-based, luminescence, HTS; caspase activation, % (concentration not given with the values); Caspase-Glo 3/7 luminescence, 3 h; percent of clofoctol response, vehicle zero; hit rate 0.066% among 330,000; AID 2462, 2010;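 active means over half of replicate activation scores above 10%, or exactly half above 10 with the replicate mean above 10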
SUMO Mot1 rescue: yeast Mot1-301 growth rescue at high temperature, primary screen, SUMOylation pathway inhibitor project, S. cerevisiae, ATP luminescence, 38.5C; S. cerevisiae Mot1-301 growth rescue; percent above DMSO median, 100 means doubled; growth rescue, % at 18.8 µM; hit rate 1% among 320,000;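 active means every valid replicate shows activation above 250% relative to neutral control wells; inactive means the rest, any valid replicate at or below 250%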;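 further: OY570 slx delta 5 strain wells were the positive control but not used for scaling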
ALR H2O2 inh: inhibitors of human ALR sulfhydryl oxidase, primary screen, biochemical, H2O2 detection, HRP-luminol luminescence, single point; FAD-linked sulfhydryl oxidase ALR (Homo sapiens), P55789; purified ALR, DTT oxidation; inhibition, % (no concentration beside the values); hit rate 3.8% among 290,000; AID 485317, 2010;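 active means mean replicate inhibition above about 79%, with every replicate also reaching it, limit read from the data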
AHR act: AHR activators, primary screen, cell-based, luminescence, luciferase reporter, human; activation, % at 5 µM; Aryl hydrocarbon receptor (Homo sapiens), P35869; hit rate 2.5% among 320,000; AHR-responsive luciferase reporter cells; in the data active means activation above about 47%;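 further: 0% = vehicle wells and 100% = reference agonist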
Target sequence (P35869 whole entry, looked up): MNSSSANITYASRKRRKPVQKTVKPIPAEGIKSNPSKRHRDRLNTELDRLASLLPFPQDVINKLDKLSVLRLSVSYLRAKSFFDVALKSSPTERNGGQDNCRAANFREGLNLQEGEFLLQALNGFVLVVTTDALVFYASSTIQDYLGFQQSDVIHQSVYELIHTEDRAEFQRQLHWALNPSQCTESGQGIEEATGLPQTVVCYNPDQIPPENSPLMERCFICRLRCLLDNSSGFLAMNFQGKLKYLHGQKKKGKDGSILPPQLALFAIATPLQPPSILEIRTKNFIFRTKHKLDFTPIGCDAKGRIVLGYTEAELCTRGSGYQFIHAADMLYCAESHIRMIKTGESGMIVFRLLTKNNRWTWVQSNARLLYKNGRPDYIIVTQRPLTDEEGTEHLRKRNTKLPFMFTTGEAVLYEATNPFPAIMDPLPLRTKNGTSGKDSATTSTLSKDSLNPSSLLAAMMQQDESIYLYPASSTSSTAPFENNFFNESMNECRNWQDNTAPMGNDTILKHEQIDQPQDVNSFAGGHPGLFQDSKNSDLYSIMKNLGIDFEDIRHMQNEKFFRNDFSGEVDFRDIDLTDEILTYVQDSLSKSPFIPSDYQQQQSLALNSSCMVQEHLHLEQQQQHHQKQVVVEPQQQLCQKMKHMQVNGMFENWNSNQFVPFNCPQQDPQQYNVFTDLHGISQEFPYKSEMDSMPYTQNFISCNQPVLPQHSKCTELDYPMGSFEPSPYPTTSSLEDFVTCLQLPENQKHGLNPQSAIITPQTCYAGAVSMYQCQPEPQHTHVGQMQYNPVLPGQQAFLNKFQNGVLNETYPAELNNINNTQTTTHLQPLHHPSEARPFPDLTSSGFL
Starred values were filed as active, the others as inactive; ? = inconclusive; . = no result given.

SMILES | Efflux pump inh | VLA-4 inh | A1 inh | SUMO Mot1 rescue | ALR H2O2 inh | AHR act
Cc1ccc(S(=O)(=O)c2nc(S(=O)(=O)c3ccc(C)cc3)c(NCc3ccco3)s2)cc1 | 0.1 | . | 0.6 | 1.8 | -4.7 | 1.6
Oc1c(Br)cc(Br)cc1CNn1cnnc1 | 0.4 | 12.7 | -0.6 | -4.3 | 98.5* | 17.5
CCOC(=O)Oc1ccc2c(=O)c(Oc3cccc(C)c3)coc2c1 | 0.3 | 5.4 | 0.2 | 101.4 | 95.9* | -0.2
O=C(NC1CC1)c1cccc(NC(=O)c2cn3ccccc3n2)c1 | -0.1 | -2.4 | -6.0 | -6.6 | -0.8 | 13.3
O=C(CSc1nc2ccccc2[nH]1)Nc1nc(-c2ccc(Br)cc2)cs1 | 0.2 | -0.6 | 0.8 | -2.9 | 97.8* | 48.0*
COc1ccccc1N=NC1C(=O)N(C(N)=S)N=C1C (centres undefined) | 0.0 | 7.8 | 0.0 | -14.9 | ? | 64.2*
COc1cccc(OC)c1C(=O)Nc1ccc(N2CCCC2)cc1 | 0.0 | -12.5 | 0.5 | 1.5 | -15.8 | 49.5*
COc1cc([N+](=O)[O-])cc(CN2CCCCC2)c1O | -0.2 | -1.5 | -0.1 | -21.9 | 98.0* | -2.2
COc1cccc(OC)c1C(=O)Nc1ccnn1C | 0.0 | 7.0 | 0.0 | -9.2 | . | -0.3
COc1ccccc1N1CCN(/N=C/c2ccc(C(=O)O)cc2)CC1 | 0.0 | 0.6 | -2.1 | -9.0 | -55.0 | -4.1
CN(C)/C=N/c1sc2c(c1C#N)CCC2 | -0.1 | 5.4 | -0.7 | -15.2 | 87.2* | -1.4
CC(=O)c1ccc(-c2ccc(C(=O)NCC(c3ccco3)N(C)C)o2)cc1 (centres undefined) | -0.2 | -6.6 | -1.9 | -0.6 | -0.5 | 7.6
COC(=O)C(Cc1ccccc1)NC(=S)NC(=O)c1ccccc1 (centres undefined) | 0.1 | -0.6 | 0.0 | -9.7 | 55.9 | 2.7
Cc1ccc(CCNC(=O)C2CCN(S(=O)(=O)c3ccc4c(c3)CCC(=O)N4)CC2)cc1 | -0.1 | 29.3 | 0.6 | 2.3 | -2.4 | -2.0
Cc1c(C)n(CC(O)CN2CCCCCC2)c2ccccc12 (centres undefined) | -0.1 | -1.3 | -0.1 | -4.5 | 97.5* | 2.7
O=C(COc1ccccc1)NNc1c2ccccc2nc2ccccc12 | 0.2 | 12.2 | 0.7 | 202.2 | 98.1* | -12.4
COc1ccc(/C=N/N2CCN(c3ccccc3OC)CC2)cc1OC | 0.0 | 3.5 | -3.6 | -5.9 | 32.1 | -4.2
Nc1nccc(/C=C/c2c(F)cccc2Cl)n1 | -0.1 | -1.4 | -0.7 | 10.0 | -1.6 | -9.3
COc1ccc(OCC#CCn2ccnc2)cc1 | 0.1 | 0.0 | 0.2 | 4.9 | -1.1 | 26.3
Cc1cc(C)c2c(-n3cccc3)c(C(=O)NNS(=O)(=O)c3ccc(Br)cc3)sc2n1 | 0.0 | -3.7 | 0.4 | . | 88.3* | 1.4
COc1ccc(N2CCN(C(=O)CN(C)S(=O)(=O)c3cnc[nH]3)CC2)cc1 | 0.3 | 4.6 | -0.7 | 2.5 | 87.3* | 4.2
Nc1ccc(Nc2nc(-c3ccncc3)cs2)cc1 | -0.2 | -23.8 | -2.4 | -7.0 | 39.0 | 90.6*
COc1cccc(NC(=O)Nc2cccnc2)c1 | 0.0 | 4.0 | -1.9 | -3.5 | -5.6 | 50.2*
Nc1ccc(OCc2ccccc2)cc1 | 0.1 | 15.5 | -2.4 | 361.5 | 97.0* | 0.2
CC1=NN(C(N)=S)C(=O)C1N=Nc1ccc(Cl)cc1Cl (centres undefined) | -0.1 | 9.0 | -8.5 | 123.5 | 66.3 | .
Oc1ccc(C=Nc2ccccc2-c2nc3ccccc3[nH]2)cc1 | 0.0 | -14.2 | -1.0 | 5.7 | 56.0 | 73.7*
COc1ccc(Cc2nnc(N/N=C/c3ccc(N(C)C)cc3)[nH]c2=O)cc1OC | 0.2 | 18.2 | 0.7 | -11.1 | 98.8* | 5.0
COc1cc(/C=N/Nc2cccc3cccnc23)cc(OC)c1O | 0.0 | 2.9 | 1.1 | 28.2 | 36.3 | 22.8
COc1ccc(C(CCN2CCCC2)c2c(OC)cc(OC)c3c(-c4ccccc4)cc(=O)oc23)cc1 (centres undefined) | 0.0 | 29.0 | -0.8 | -7.0 | . | 5.1
